# According to PubChem BioAssay AID1259421 (Broad Institute, 2018):
# Where “and” joins values, the source holds several entries; their conditions need not be identical. Identical values can stand only once. Among all 6,400 compounds or so, about 610 (9.5%) were called active. Rule as the data show it: active = activity change below about -70%; inconclusive = no clear call, values can overlap the other calls; inactive = above that. Many of the other results were omitted from the sample, so actives are more common in it than they were. The source holds several records for some structures; these can differ, active in one and inactive in another. *1 amine or outer side, *2 acyl side, *3 side chain or, on linkers, in order; H or OH if unused. Where a SMILES comes first, the peptide text is derived from it. [ ]: non-standard residue; d: D form. LeuΨ(S-CHOHCH2)Ala = CC(C)C[C@H](N[*:1])[C@@H](O)C[C@@H](C)C(=O)[*:2]
# Experiment: T. gondii ME49Luc in HeLa cells, luciferase assay, 72 h, no IFN-y (AID 1259421)
# Conditions: stronger effect = lower value, concentration not given here
row,Structure (SMILES),"activity change, negative = inhibition"
1,CCC(=O)OCC(=O)[C@@]1(OC(=O)CC)[C@H](C)CC2C3C([C@@H](O)C[C@@]21C)[C@@]1(C)C=CC(=O)C=C1C[C@H]3Cl (some centres undefined),2.29% (inactive)
2,COC1=CC(=O)C(=O)C/C1=C\C=C\c1ccccc1,-4.53% (inactive)
3,O=C(OCC(O)CO)c1ccccc1Nc1ccnc2cc(Cl)ccc12 (centres undefined),5.66% (inactive)
4,COc1ccc2c(Oc3ccc(NC(=O)c4c(C)n(CC(C)(C)O)n(-c5ccccc5)c4=O)nc3)ccnc2c1,-67.1% (inactive) and -82.5% (active)
5,O=C(CCCc1ccc(-c2ccccc2F)cc1)Nc1ccc(O)cc1,-67.6% (inactive) and -60.5% (inactive)
6,Nc1ncnc2c1ncn2C1O[C@H](COP(=O)(O)O)[C@@H](O)[C@H]1O (some centres undefined),13.1% (inactive)
7,CC(=O)c1cc2ccccc2oc1=O,-2.07% (inactive)
8,Cn1cc(C(F)(F)F)nc1-c1ccc(OCC(O)CNCCOc2ccc(O)c(C(N)=O)c2)cc1 (centres undefined),1.01% (inactive)
9,CCCN(CCC)CC1CCCCN1CCNC(=O)N1c2ccccc2C(=O)Nc2cccnc21 (centres undefined),3.45% (inactive)
10,C=C[C@@](C)(O)CCC1C(=C)CCC2[C@@](C)(CO)CCC[C@]12C (some centres undefined),13.4% (inactive)
11,Nc1ncnc2c1ncn2[C@@H]1O[C@H](CO)[C@@H](O)[C@H]1O,6.4% (inactive)
12,CC(C)(C)c1cc(O)c(C(C)(C)C)cc1O,7.89% (inactive)
13,O=C(CC(c1ccccc1)c1ccccc1)N1CCN(C(c2ccccc2)c2ccccc2)CC1,61.6% (inactive)
14,Clc1ccc(N/N=C(\c2ccccc2)c2ccccn2)nc1,31.4% (inactive)
15,Cc1ccc(NC(=O)c2cccc(C(C)(C)C#N)c2)cc1Nc1ccc2ncn(C)c(=O)c2c1,-3.87% (inactive)
16,CC(=O)c1ccc2c(c1)[C@H](NC(=O)c1ccc(F)c(Cl)c1)[C@H](O)C(C)(C)O2,-1.26% (inactive)
17,C=CCc1cccc(/C=N/NC(=O)CN2CCN(Cc3ccccc3)CC2)c1O,-76.9% (active) and 6.28% (inactive)
18,CC(C)C[C@H](NC(=O)[C@H](CC(N)=O)NC(=O)[C@@H](NC(=O)[C@@H](N)CCC(=O)O)C(C)C)[C@@H](O)C[C@@H](C)C(=O)N[C@@H](C)C(=O)N[C@@H](CCC(=O)O)C(=O)N[C@@H](Cc1ccccc1)C(=O)O (H-EVN[LeuΨ(S-CHOHCH2)Ala]AEF-OH),3.01% (inactive)
19,C=CC(=O)Nc1ccc2ncnc(Nc3cccc(Br)c3)c2c1,-18.1% (inactive)
20,CN(Cc1cnc2nc(N)nc(N)c2n1)c1ccc(C(=O)N[C@@H](CCC(=O)O)C(=O)O)cc1,-80.9% (active) and -28.7% (inactive)

row,Structure (SMILES),"activity change, negative = inhibition"
1,CC(C)OC(=O)c1cn(Cc2c(F)cccc2F)c2sc(-c3ccc(NC(=O)C(C)C)cc3)c(CN(C)Cc3ccccc3)c2c1=O,-80.6% (active)
2,O=C1[C@@H](Cc2ccc(O)cc2)N2C(=O)CCN(C(=O)NCc3ccccc3)[C@H]2CN1Cc1cccc2ccccc12,1.58% (inactive)
3,CC(C)C[C@H](NC(=O)CNC(=O)c1cc(Cl)ccc1Cl)B(O)O,-77.9% (active)
4,COc1ccc2cc1Oc1cc3c(cc1OC)CC[N+](C)(C)[C@H]3Cc1ccc(cc1)Oc1c(OC)c(OC)cc3c1[C@@H](C2)[N+](C)(C)CC3,18.6% (inactive)
5,Nc1ncnc2nc[nH]c12,5.62% (inactive)
6,COc1ccc2[nH]c(S(=O)Cc3ncc(C)c(OC)c3C)nc2n1 (centres undefined),29.4% (inactive) and 28.4% (inactive)
7,CCN(Cc1cccc(S(=O)(=O)O)c1)c1cccc(C(=C2C=CC(=[N+](CC)Cc3cccc(S(=O)(=O)O)c3)C=C2)c2ccc(O)cc2S(=O)(=O)O)c1,-44.9% (inactive)
8,CC(C)=CCC[C@](C)(O)[C@H]1CC[C@]2(C)[C@@H]1[C@H](O)C[C@@H]1[C@@]3(C)CC[C@H](O)C(C)(C)[C@@H]3CC[C@]12C,27.9% (inactive)
9,N#CCNC(=O)c1ccc(-c2ccnc(Nc3ccc(N4CCOCC4)cc3)n2)cc1,-88.6% (active)
10,CC(=C(CCOP(=O)(O)O)SC(=O)c1ccccc1)N(C=O)Cc1cnc(C)nc1N,-0.0808% (inactive)
11,CN1c2cc(O)c(N=NC(N)=O)cc2CC1S(=O)(=O)O (centres undefined),-1.43% (inactive)
12,Cn1c(COc2ccc(CC3SC(=O)NC3=O)cc2)nc2ccccc2c1=O (centres undefined),-40.6% (inactive)
13,O=C1c2cccc(O)c2C(=O)c2c(O)cccc21,3.71% (inactive) and 0.722% (inactive)
14,O=C(Nc1cccc(Cl)c1)Nc1ncc(CCNc2ncnc3ccsc23)s1,-92.1% (active)
15,O=c1[nH]c2cc(Cl)c(Cl)cc2[nH]c1=O,-86.2% (active)
16,COc1ccc(-c2cc(=O)c3c(OC)c(OC)c(OC)cc3o2)cc1OC,-3.44% (inactive)
17,CO[C@H]1C[C@H]2CC[C@@H](C)[C@@](O)(O2)C(=O)C(=O)N2CCCC[C@H]2C(=O)O[C@H]([C@H](C)C[C@@H]2CC[C@H](OC(=O)C(C)(CO)CO)[C@H](OC)C2)CC(=O)[C@H](C)/C=C(\C)[C@@H](O)[C@@H](OC)C(=O)[C@H](C)C[C@H](C)/C=C/C=C/C=C/1C,9.08% (inactive)
18,CC(C)(C)c1nc(-c2cccc(NS(=O)(=O)c3c(F)cccc3F)c2F)c(-c2ccnc(N)n2)s1,-88.1% (active)
19,CC(=O)c1ccc2c(c1)N(CCCN1CCN(CCO)CC1)c1ccccc1S2,15.8% (inactive)
